# Measured values reported in PubChem BioAssay (Tox21).
# Values joined by “and” are separate entries in the source; they are usually repeats but may differ in a detail not shown here. Equal entries are not always repeated. Inconclusive results are not listed. Some structures have more than one record in an assay (separate samples or runs), and their calls can disagree. Active and inactive are the calls of the source. Unless noted, the call rests on the fitted dose curve; in most records, active means well fitted curve in the direction sought with a large enough effect in the repeat runs; inconclusive means weak or mixed curves; inactive means no such curve, though single readings can be large; an effect the other way counts as inactive or inconclusive.
# Experiment: qHTS assay for small molecule activators of the heat shock response signaling pathway - cell viability counter screen (AID 743209); further: nearly all actives have a fitted effect of over 50% in size; further: potency means the concentration at half of the fitted maximal effect
# Conditions: HSE-bla HeLa viability, CellTiter-Glo luminescence, 5 h; series mostly up to 62.6 µM; activity change, negative = cytotoxicity: at the top concentration
# How it was run: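 Cytotoxicity counter screen run in parallel with the HSE beta-lactamase reporter, using the same wells. HeLa HSE-bla cells received compound for 5 h at 37 C; ATP-based CellTiter-Glo luminescence was measured after 30 min at room temperature.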
# On the % scale 0 is the no-effect control and ±100 the full control effect.
SMILES,Potency,"activity change, negative = cytotoxicity"
O=CC(Br)(Br)Br,6.14 µM (active),
CC(C)C1CCC(Cc2ccc(Cl)cc2)C1(O)Cn1cncn1 (stereo unspecified),,-12.5% (inactive)
O=C(CCl)Nc1ccccc1,43.6 µM (active),
Cn1cc(C2=C(c3cn(C4CCN(Cc5ccccn5)CC4)c4ccccc34)C(=O)NC2=O)c2ccccc21,,21% (inactive)
CC(c1ccc(O)cc1)c1ccc(O)cc1,,-1.75% (inactive)
CCCCCCCCCCCCCCCCCCn1cc[n+](C)c1,43.4 µM (active),
O=C(CCCN1CCC2(CC1)C(=O)NCN2c1ccccc1)c1ccc(F)cc1,,8.87% (inactive)
c1ccc(Nc2ccc3ccccc3c2)cc1,inactive and 54.9 µM (active),
COP(=S)(OC)Oc1cc(Cl)c(Br)cc1Cl,,5.6% (inactive)
Clc1ccc(CO/N=C(\Cn2ccnc2)c2ccc(Cl)cc2Cl)c(Cl)c1,23.7 µM (active),
Cc1c(Cl)c(=O)oc2cc(OP(=O)(OCCCl)OCCCl)ccc12,,4.58% (inactive)
CC1(C)C(/C=C(\Cl)C(F)(F)F)C1C(=O)OC(C#N)c1cccc(Oc2ccccc2)c1 (stereo unspecified),,-0.995% [at 81.1 µM] (inactive)
CC(=O)OC1(c2ccccc2)CCN(CCc2ccccc2)CC1,,0.53% [at 81.1 µM] (inactive)
O=C(O)C1C2CCC(O2)C1C(=O)O (stereo unspecified),inactive,
BrC(Br)C(Br)(Br)Br,,-18.1% [at 81.1 µM] (inactive)
O=c1[nH]c2ccccc2n1CCCN1CCC(n2c(=O)[nH]c3cc(Cl)ccc32)CC1,,14.2% (inactive)
Oc1ccc2ccc3cccc4ccc1c2c34,,-2.34% (inactive)
Oc1ccc(C(=C(Cl)Cl)c2ccc(O)cc2)cc1,,-18.7% (inactive)
Oc1c(Br)c(Br)c(Br)c(Br)c1Br,,-26.9% [at 81.1 µM] (inactive)
C=CCC1=C(C)C(OC(=O)C2C(C=C(C)C)C2(C)C)CC1=O (stereo unspecified),46.3 µM (active),
O=C(O)COc1nc(Cl)c(Cl)cc1Cl,,-17.7% [at 81.1 µM] (inactive)
CCOc1cc(C(C)(C)C)ccc1C1COC(c2c(F)cccc2F)=N1 (stereo unspecified),,-17.4% (inactive)
Cc1ccc(OP(=O)(Oc2ccccc2)Oc2ccccc2)cc1,,-6.67% [at 81.1 µM] (inactive)
COc1ccc(N)cc1N,8.01 µM (active),
ClC1=C(Cl)C2(Cl)C3C(Cl)C(Cl)CC3C1(Cl)C2(Cl)Cl (stereo unspecified),21.8 µM (active) and 38.9 µM (active),
CC(C)CC(C)Nc1ccc(Nc2ccccc2)cc1 (stereo unspecified),54 µM (active),
C[C@H]1O[C@@H](O[C@H]2[C@@H](O)C[C@H](O[C@H]3[C@@H](O)C[C@H](O[C@H]4CC[C@@]5(C)[C@H](CC[C@@H]6[C@@H]5CC[C@]5(C)[C@@H](C7=CC(=O)OC7)CC[C@]65O)C4)O[C@@H]3C)O[C@@H]2C)C[C@H](O)[C@@H]1O,87.7 nM (active) and 376 nM (active),

# Experiment: qHTS assay for small molecule activators of the heat shock response signaling pathway (AID 743210; active means well fitted activation curve with a large enough effect in the signal ratio in the repeat runs, with a control signal flat, not every such curve was filed as active; the % refers to the signal ratio)
# Conditions: HeLa HSE-bla reporter, beta-lactamase ratio, 5 h; series mostly up to 62.6 µM; activation: at the top concentration
# How it was run: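 Compound exposure lasted 5 h at 37 C in HeLa cells carrying a heat-shock-element-driven beta-lactamase reporter. Read-out: fluorescence intensity after 2.5 h room-temperature loading with LiveBLAzer B/G FRET substrate.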
SMILES,activation,Potency
CC(c1ccc(O)cc1)c1ccc(O)cc1,-0.672% (inactive),
O=C(CCCN1CCC2(CC1)C(=O)NCN2c1ccccc1)c1ccc(F)cc1,-0.891% (inactive),
c1ccc(Nc2ccc3ccccc3c2)cc1,-0.715% (inactive),
COP(=S)(OC)Oc1cc(Cl)c(Br)cc1Cl,6.65% (inactive),
CCOCCOC(C)=O,4.36% (inactive),
Cc1c(Cl)c(=O)oc2cc(OP(=O)(OCCCl)OCCCl)ccc12,5.87% (inactive),
CC(=O)OC1(c2ccccc2)CCN(CCc2ccccc2)CC1,-1.21% [at 81.1 µM] (inactive),
COc1cccc2c1C(=O)c1c(O)c3c(c(O)c1C2=O)C[C@@](O)(C(=O)CO)CC3OC1CC(N2CCOC(OC)C2)C(O)C(C)O1 (stereo partly specified),-0.375% (inactive),
O=C(O)C1C2CCC(O2)C1C(=O)O (stereo unspecified),,inactive
O=c1[nH]c2ccccc2n1CCCN1CCC(n2c(=O)[nH]c3cc(Cl)ccc32)CC1,-0.075% (inactive),
O=C(O)COc1nc(Cl)c(Cl)cc1Cl,2.21% [at 81.1 µM] (inactive),
Cc1ccc(OP(=O)(Oc2ccccc2)Oc2ccccc2)cc1,-0.483% [at 81.1 µM] (inactive),

# Experiment: qHTS assay to identify small molecule agonists of the peroxisome proliferator-activated receptor delta (PPARd) signaling pathway - cell viability counter screen (AID 743211); further: nearly all actives have a fitted effect of over 55% in size; further: potency means the concentration at half of the fitted maximal effect
# Conditions: PPARd-bla HEK293H viability, CellTiter-Glo luminescence, 17 h; series mostly up to 62.6 µM; activity change, negative = cytotoxicity: at the top concentration
# How it was run: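 Read-out: CellTiter-Glo luminescence, 30 min RT, measured in the same wells as the beta-lactamase reporter. Cells: GeneBLAzer PPAR delta UAS-bla HEK293H, 3000 cells/well, compound exposure 17 h at 37C.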
SMILES,Potency,"activity change, negative = cytotoxicity"
O=CC(Br)(Br)Br,17.3 µM (active),
CC(C)C1CCC(Cc2ccc(Cl)cc2)C1(O)Cn1cncn1 (stereo unspecified),54.4 µM (active),
CC(c1ccc(O)cc1)c1ccc(O)cc1,,1.96% (inactive)
O=C(CCCN1CCC2(CC1)C(=O)NCN2c1ccccc1)c1ccc(F)cc1,,-12.9% (inactive)
c1ccc(Nc2ccc3ccccc3c2)cc1,inactive,
COP(=S)(OC)Oc1cc(Cl)c(Br)cc1Cl,,-21.3% (inactive)
Clc1ccc(CO/N=C(\Cn2ccnc2)c2ccc(Cl)cc2Cl)c(Cl)c1,,1.32% (inactive)
CCOCCOC(C)=O,,-25.2% (inactive)
Cc1c(Cl)c(=O)oc2cc(OP(=O)(OCCCl)OCCCl)ccc12,,1.16% (inactive)
Nc1ccccc1C(=O)Oc1ccc2ccccc2c1,,-11.5% (inactive)
CC1(C)C(/C=C(\Cl)C(F)(F)F)C1C(=O)OC(C#N)c1cccc(Oc2ccccc2)c1 (stereo unspecified),,-15.5% [at 81.1 µM] (inactive)
COc1cccc2c1C(=O)c1c(O)c3c(c(O)c1C2=O)C[C@@](O)(C(=O)CO)CC3OC1CC(N2CCOC(OC)C2)C(O)C(C)O1 (stereo partly specified),,-3.6% (inactive)
CCCN(CCC)c1c([N+](=O)[O-])cc(S(N)(=O)=O)cc1[N+](=O)[O-],20.8 µM (active),
O=C(O)C1C2CCC(O2)C1C(=O)O (stereo unspecified),inactive,
BrC(Br)C(Br)(Br)Br,49.3 µM (active),
Oc1ccc2ccc3cccc4ccc1c2c34,,-9.45% (inactive)
O=C(O)COc1nc(Cl)c(Cl)cc1Cl,,17% [at 81.1 µM] (inactive)
CCOc1cc(C(C)(C)C)ccc1C1COC(c2c(F)cccc2F)=N1 (stereo unspecified),29.7 µM (active),
O=C(CCl)C(Cl)Cl,17.5 µM (active),
ClC1=C(Cl)C2(Cl)C3C(Cl)C(Cl)CC3C1(Cl)C2(Cl)Cl (stereo unspecified),21.8 µM (active) and 24.5 µM (active),
CC(C)CC(C)Nc1ccc(Nc2ccccc2)cc1 (stereo unspecified),38.3 µM (active),
C[C@H]1O[C@@H](O[C@H]2[C@@H](O)C[C@H](O[C@H]3[C@@H](O)C[C@H](O[C@H]4CC[C@@]5(C)[C@H](CC[C@@H]6[C@@H]5CC[C@]5(C)[C@@H](C7=CC(=O)OC7)CC[C@]65O)C4)O[C@@H]3C)O[C@@H]2C)C[C@H](O)[C@@H]1O,0.119 µM (active),
